Measurements taken from PubChem BioAssay AID1159580 (chemical genetic matrix, 2015).
Hit rate of the full screen: of about 5,500 compounds, about 2,000 (36%) were called active. Not shown: some 18% with an inconclusive outcome. Cut-off read from the data, not from the text of the source: active = normalized growth mostly below about 0.91 (no sharp cut-off); inconclusive = no clear call, values can overlap the other calls; inactive = mostly above about 0.92. Some of the results follow.

Assay: chemical genetic growth profiling, strain panel (AID 1159580);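 note: tested at 20 µM; growth read once vehicle control cultures reached saturation at 30 °C; 1 = growth at the plate median or of vehicle wells; lower values mean less growth of the strain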
Conditions: S. cerevisiae deletion strains, growth OD
[1] = locus YDL101C, strain DUN1, stronger effect = lower value
[2] = locus YHR030C, strain SLT2, stronger effect = lower value
[3] = locus YJL095W, strain BCK1, stronger effect = lower value
[4] = locus YOR061W, strain CKA2, stronger effect = lower value

Measured: normalized growth

CC12CC[C@@H](O)CC1=CC[C@@H]1C2CCC2(C)C(=O)CC[C@@H]12 (some centres undefined)
active: [2] 0.787
inactive: locus YAR019C, strain CDC15, stronger effect = lower value 1.01 | locus YBL105C, strain PKC1, stronger effect = lower value 1.01 | locus YBR135W, strain CKS1, stronger effect = lower value 1.02 | locus YBR136W, strain MEC1, stronger effect = lower value 1.01 | locus YBR160W, strain CDC28, stronger effect = lower value 1.02 | locus YDL017W, strain CDC7, stronger effect = lower value 1.02 | locus YDL028C, strain MPS1, stronger effect = lower value 1.02 | [1] 1 | locus YDL108W, strain KIN28, stronger effect = lower value 1.01 | locus YDL132W, strain cdc53, stronger effect = lower value 1.02 | locus YDL214C, strain PRR2, stronger effect = lower value 0.915 | locus YDR052C, strain DBF4, stronger effect = lower value 1.01 | locus YDR054C, strain cdc34, stronger effect = lower value 1.01 | locus YDR226W, strain ADK1, stronger effect = lower value 1.01 | locus YDR477W, strain SNF1, stronger effect = lower value 0.909 | locus YER123W, strain YCK3, stronger effect = lower value 0.822 | locus YER133W, strain GLC7, stronger effect = lower value 0.915 | locus YFL009W, strain cdc4, stronger effect = lower value 1.02 | locus YFL029C, strain CAK1, stronger effect = lower value 1.01 | locus YFR003C, strain YPI1, stronger effect = lower value 1.01 | locus YFR019W, strain FAB1, stronger effect = lower value 0.801 | locus YFR028C, strain CDC14, stronger effect = lower value 1.01 | locus YGR040W, strain KSS1, stronger effect = lower value 0.889 | locus YGR052W, strain FMP48, stronger effect = lower value 0.924 | locus YGR092W, strain DBF2, stronger effect = lower value 0.695 | locus YHR079C, strain IRE1, stronger effect = lower value 0.96 | locus YHR082C, strain KSP1, stronger effect = lower value 0.95 | locus YHR205W, strain SCH9, stronger effect = lower value 0.852 | locus YIL147C, strain SLN1, stronger effect = lower value 1.01 | [3] 0.815 | locus YJL128C, strain PBS2, stronger effect = lower value 0.973 | locus YJL157C, strain FAR1, stronger effect = lower value 0.893 | locus YJR016C, strain ILV3, stronger effect = lower value 1.02 | locus YJR066W, strain TOR1 (second series), stronger effect = lower value 0.848 | locus YJR066W, strain TOR1, stronger effect = lower value 0.901 | locus YKL048C, strain ELM1, stronger effect = lower value 0.957 | locus YKL067W, strain YNK1, stronger effect = lower value 0.924 | locus YKL101W, strain HSL1, stronger effect = lower value 0.913 | locus YKL193C, strain SDS22, stronger effect = lower value 1.01 | locus YKL203C, strain TOR2, stronger effect = lower value 0.92 | locus YLR113W, strain HOG1, stronger effect = lower value 0.996 | locus YLR133W, strain CKI1, stronger effect = lower value 0.904 | locus YLR403W, strain SFP1, stronger effect = lower value 0.801 | locus YML070W, strain DAK1, stronger effect = lower value 0.903 | locus YMR001C, strain CDC5, stronger effect = lower value 1 | locus YMR205C, strain PFK2 (second series), stronger effect = lower value 0.916 | locus YMR277W, strain FCP1, stronger effect = lower value 1.01 | locus YNL006W, strain LST8, stronger effect = lower value 1.02 | locus YNL020C, strain ARK1, stronger effect = lower value 0.908 | locus YNL161W, strain CBK1, stronger effect = lower value 1.02 | locus YNL183C, strain NPR1, stronger effect = lower value 0.95 | locus YNL207W, strain RIO2, stronger effect = lower value 1.01 | locus YNL222W, strain SSU72, stronger effect = lower value 1.02 | locus YNL307C, strain MCK1 (second series), stronger effect = lower value 0.787 | locus YOL078W, strain AVO1, stronger effect = lower value 1 | locus YOL136C, strain PFK27, stronger effect = lower value 0.838 | [4] 0.861 | locus YOR119C, strain RIO1, stronger effect = lower value 0.938 | locus YOR231W, strain MKK1, stronger effect = lower value 0.912 | locus YOR329C, strain SCD5, stronger effect = lower value 1.02 | locus YPL031C, strain PHO85, stronger effect = lower value 0.899 | locus YPL153C, strain RAD53, stronger effect = lower value 0.921 | locus YPL204W, strain HRR25, stronger effect = lower value 0.853 | locus YPL209C, strain IPL1, stronger effect = lower value 1.02 | locus YPL256C, strain CLN2, stronger effect = lower value 1.07 | locus YPR025C, strain CCL1, stronger effect = lower value 1.02 | locus YPR106W, strain ISR1, stronger effect = lower value 0.998 | locus YPR111W, strain DBF20, stronger effect = lower value 1 | strain NNK1, stronger effect = lower value 1 | strain TSCII, stronger effect = lower value 1.01

CCC(CCC(C)C1CCC2C3CC=C4C[C@@H](OC(C)=O)CC[C@]4(C)C3CC[C@]12C)C(C)C (some centres undefined)
inactive: locus YBR021W, strain FUR4, stronger effect = lower value 0.996 | locus YBR229C, strain ROT2, stronger effect = lower value 0.99 | locus YCL029C, strain bik1, stronger effect = lower value 0.996 | locus YDL035C, strain GPR1, stronger effect = lower value 1.04 | locus YDL074C, strain BRE1, stronger effect = lower value 1.07 | [1] 0.979 | locus YDL134C, strain PPH21, stronger effect = lower value 1.01 | locus YDL185W, strain tfp1, stronger effect = lower value 0.974 | locus YDL192W, strain arf1, stronger effect = lower value 1 | locus YDR101C, strain arx1, stronger effect = lower value 1.02 | locus YDR162C, strain NBP2, stronger effect = lower value 1 | locus YDR318W, strain mcm21, stronger effect = lower value 0.976 | locus YDR388W, stronger effect = lower value 0.963 | locus YDR502C, strain sam2, stronger effect = lower value 0.968 | locus YEL061C, strain CIN8, stronger effect = lower value 1 | locus YER110C, stronger effect = lower value 0.968 | locus YER155C, strain BEM2, stronger effect = lower value 0.981 | locus YER167W, strain BCK2, stronger effect = lower value 1.01 | locus YGL078C, strain dbp3, stronger effect = lower value 0.964 | locus YGL086W, strain mad1, stronger effect = lower value 0.992 | locus YGL248W, strain PDE1, stronger effect = lower value 0.982 | locus YGR078C, strain PAC10, stronger effect = lower value 0.989 | locus YGR135W, strain pre9, stronger effect = lower value 0.945 | locus YGR252W, strain gcn5, stronger effect = lower value 0.941 | [2] 0.991 | locus YHR079C, strain IRE1 (second series), stronger effect = lower value 0.977 | locus YHR094C, strain hxt1, stronger effect = lower value 0.976 | locus YHR129C, strain ARP1, stronger effect = lower value 0.998 | locus YHR200W, strain rpn10, stronger effect = lower value 0.975 | locus YIL066C, strain RNR3, stronger effect = lower value 1.02 | locus YIL073C, strain SPO22, stronger effect = lower value 1.01 | locus YIL125W, strain kgd1, stronger effect = lower value 0.987 | locus YIR030C, strain dcg1, stronger effect = lower value 0.968 | [3] 0.991 | locus YJL134W, strain LCB3, stronger effect = lower value 0.991 | locus YJL168C, strain set2, stronger effect = lower value 0.96 | locus YJL187C, strain SWE1 (second series), stronger effect = lower value 0.979 | locus YJR043C, strain POL32, stronger effect = lower value 1.05 | locus YKL009W, strain mrt4, stronger effect = lower value 1.03 | locus YKL068W, stronger effect = lower value 0.987 | locus YKL085W, strain MDH1 (second series), stronger effect = lower value 0.989 | locus YKL085W, strain MDH1, stronger effect = lower value 0.989 | locus YKL190W, strain CNB1, stronger effect = lower value 1 | locus YKR001C, strain vps1, stronger effect = lower value 0.995 | locus YLR039C, strain RIC1, stronger effect = lower value 1.07 | locus YLR058C, strain SHM2, stronger effect = lower value 1 | locus YLR102C, strain apc9, stronger effect = lower value 0.978 | locus YLR262C, strain YPT6, stronger effect = lower value 1.08 | locus YLR268W, strain sec22, stronger effect = lower value 1.02 | locus YLR330W, strain CHS5, stronger effect = lower value 0.993 | locus YLR342W, strain FKS1 (second series), stronger effect = lower value 1.09 | locus YLR371W, strain rom2, stronger effect = lower value 0.993 | locus YLR418C, strain cdc73, stronger effect = lower value 0.959 | locus YML016C, strain PPZ1, stronger effect = lower value 1.01 | locus YML032C, strain rad52, stronger effect = lower value 1.01 | locus YML124C, strain tub3, stronger effect = lower value 0.98 | locus YMR078C, strain ctf18, stronger effect = lower value 0.962 | locus YMR223W, strain ubp8, stronger effect = lower value 0.992 | locus YMR307W, strain GAS1, stronger effect = lower value 1.06 | locus YNL067W, strain RPL9B, stronger effect = lower value 0.974 | locus YNL128W, strain TEP1, stronger effect = lower value 1.01 | locus YNL233W, strain BNI4, stronger effect = lower value 0.98 | locus YNL250W, strain rad50, stronger effect = lower value 0.947 | locus YNL271C, strain bni1, stronger effect = lower value 0.957 | locus YNL298W, strain CLA4, stronger effect = lower value 0.997 | locus YNL307C, strain MCK1, stronger effect = lower value 0.975 | locus YNR052C, strain pop2, stronger effect = lower value 0.961 | locus YOL006C, strain TOP1, stronger effect = lower value 1.2 | locus YOL012C, strain htz1 1.41 | locus YOL147C, strain pex11, stronger effect = lower value 0.989 | [4] 1.01 | locus YOR069W, strain VPS5, stronger effect = lower value 0.99 | locus YOR136W, strain idh2, stronger effect = lower value 0.975 | locus YOR144C, strain elg1, stronger effect = lower value 0.97 | locus YOR184W, strain ser1, stronger effect = lower value 1.04 | locus YOR316C, strain cot1, stronger effect = lower value 0.978 | locus YPL055C, strain LGE1, stronger effect = lower value 1.03 | locus YPL241C, strain CIN2, stronger effect = lower value 0.984 | locus YPR119W, strain clb2, stronger effect = lower value 0.971 | locus YPR141C, strain kar3, stronger effect = lower value 0.975 | locus YPR163C, strain tif3, stronger effect = lower value 0.982 | locus YPR167C, strain met16, stronger effect = lower value 0.967 | strain wtn01, stronger effect = lower value 1.01
